From PubChem BioAssay
Results filed as inconclusive are left out. Calls of active or inactive are those of the source.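 The calls were made as follows, unless noted: active = inhibition above the screen-wide mean plus 3 SD, about 51%; inactive = the rest.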

Assays:
[1] = rapamycin-like changes in RPL19A-GFP expression – cell-based, S. cerevisiae, multiplex flow cytometry, primary screen (AID 1862; in the data active = percent of DMSO control GFP below about 86%;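 also: lower values mimic rapamycin by blocking the RPL19A rise seen in DMSO cells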); conditions: S. cerevisiae RPL19A-GFP strain, flow cytometry fluorescence, 3 h; at 10 µM; stronger effect = lower value
[2] = TOR pathway GLN3 branch reporter MEP2-GFP changes – S. cerevisiae, multiplex flow cytometry, primary screen (AID 1867;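 active = GFP response, as percent of the DMSO control, above the screen-wide mean plus 3 SD, about 139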;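 also: median GFP channel fluorescence of barcode-gated MEP2-GFP cells measured by flow cytometry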); conditions: S. cerevisiae MEP2-GFP strain, 3 h, at 10 µM, stronger effect = higher value, 100% means same as DMSO wells
[3] = TOR pathway RTG branch CIT2 reporter changes – S. cerevisiae, GFP fusion, multiplex flow cytometry, primary screen (AID 1870;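 active = percent response above a set limit, the screen-wide mean plus 3 SD, cut at about 130% in these data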;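 also: barcoded CIT2-GFP strain pooled with four other GFP strains with rapamycin as positive control; median GFP fluorescence per well over plate mean of DMSO wells so 100% = DMSO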); conditions: S. cerevisiae CIT2-GFP expression, 3 h, at 10 µM, stronger effect = higher value
[4] = TOR pathway LAP4-GFP level changes – S. cerevisiae, multiplex flow cytometry, primary screen (AID 1873;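 active = GFP signal, as percent of the solvent control, above the screen mean plus 3 SD, about 149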); conditions: S. cerevisiae LAP4-GFP expression, 3 h, at 10 µM, stronger effect = higher value
[5] = yeast AGP1-GFP level changes, GLN3 branch – cell-based, multiplex flow cytometry, S. cerevisiae, primary screen (AID 1887;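 active = GFP signal above the screen-wide mean plus 3 SD, that is over about 124.5% of the solvent control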;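 also: AGP1-GFP fusion strain of S. cerevisiae within a five-strain barcoded multiplex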); conditions: 3 h, at 10 µM, stronger effect = higher value
[6] = hit retest on RPL19A-GFP reporter strain – cell-based, S. cerevisiae, flow cytometry, cherry picks, mother/daughter gates, confirmation (AID 2270;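 active = GFP response below 50% of the DMSO control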); conditions: 3 h, at 10 µM, stronger effect = lower value, 100 = same GFP as DMSO wells
[7] = yeast TOR pathway reporter LAP4-GFP change – cell-based, cherry picks, flow cytometry, mother/daughter gates, confirmation (AID 2271;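 active = GFP response above 150% of the DMSO control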;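 also: ratio of sample to DMSO plate mean so 100% equals DMSO level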); conditions: S. cerevisiae LAP4-GFP strain, 3 h, at 10 µM, stronger effect = higher value, 100 means same as DMSO control
[8] = TOR pathway reporter MEP2-GFP, retest of hits – S. cerevisiae, flow cytometry GFP, cherry picks, confirmation (AID 2272;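 active = GFP response above 150% of the DMSO control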;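 also: ratio of well signal to plate DMSO mean so 100% equals DMSO level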); conditions: S. cerevisiae MEP2-GFP strain, 3 h, at 10 µM, stronger effect = higher value
[9] = TOR pathway CIT2 reporter hit retest – S. cerevisiae, GFP fusion, cherry picks, mother/daughter gates, confirmation (AID 2274;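 active = GFP response above 150% of the DMSO level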); conditions: S. cerevisiae CIT2-GFP strain, flow cytometry, 3 h, at 10 µM, stronger effect = higher value
[10] = reduced mouse 2C T cell binding to pMHC/ICAM-1 vesicles – MLPCN validation set, flow cytometry, LFA-1/ICAM-1 modulator project, pilot screen (AID 2523;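 active = response below a set limit, under 55% cells CD8-positive and vesicle-bound, and CD8 cells' 90th-percentile brightness under 279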;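 as to vesicle binding response: mean PE anti-B7-1 fluorescence of CD8+ cells relative to row control; 100% = QL9-loaded vesicles with DMSO vehicle in the same plate row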); conditions: 2C mouse CD8+ T cells, at 7 µM, stronger effect = lower value; double positive events: measured here: CD8+/vesicle+ event percentage
[11] = molecular target: Integrin beta-1 (Homo sapiens) + Integrin alpha-4 (Homo sapiens) (UniProt P13612+P05556); assay: alpha4beta1 integrin LIBS antibody binding reduction – U937 cells, HUTS-21 mAb, flow cytometry, validation set, VLA-4 allosteric modulator project, pilot screen (AID 2674;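 active = inhibition above 50%, about 3 SD of the validation set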;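 also: antibody binding induced by the VLA-4 ligand LDV present at three times its Kd; 0% = LDV ligand with antibody and no compound and 100% = antibody without LDV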); conditions: HUTS-21 LIBS mAb binding, at 6.7 µM, stronger effect = higher value, binding induced by LDV ligand
[12] = calorie-restriction mimetic ROS inhibitors, yeast – validation compound set, pilot screen (AID 2706;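 active = superoxide response below 65% of plate, a cut near 3 SD across the whole screen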;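 also: yeast exposed to compound for one week at 30 degrees C before staining; 100% = mean of all compound wells on the same plate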); conditions: S. cerevisiae aging, superoxide DHE fluorescence; at 10 µM; stronger effect = lower value
[13] = molecular target: Beta-adrenergic receptor kinase 1 (Homo sapiens) (UniProt P25098); assay: GRK2 binders displacing RNA aptamer, biochemical, validation, human GRK2, bead flow cytometry (AID 488806;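 active = aptamer binding inhibition above 30%, about 3 SD of noise from non-fluorescent compounds; inactive = inhibition at or below 30%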); conditions: bead-bound GRK2, FAM-aptamer displacement, at 10 µM, stronger effect = higher value
[14] = molecular target: Beta-2 adrenergic receptor (Homo sapiens) (UniProt P07550); assay: agonist-induced loss of surface beta2AR – cell-based, FAP fluorogen, flow cytometry, validation set, pilot screen (AID 504459;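 active = percent response above 42, roughly 3 SD of non-fluorescent test compounds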;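 also: agonist-driven loss of surface beta2AR via internalization measured by FAP dye flow cytometry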); conditions: Am2.2-beta2AR cells, at 10 µM, stronger effect = higher value
[15] = molecular target: AP-2 complex subunit beta (Homo sapiens) (UniProt P63010); assay: beta-arrestin/AP2 interaction blockers – biochemical, validation set, GST-AP2 beads, flow cytometry, pilot screen (AID 504541;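 active = inhibition above 54%, about 3 SD of non-fluorescent compounds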;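 also: AP2 carries R879A mutation and is captured from E. coli lysate; bead-bound FITC arrestin peptide fluorescence measuring arrestin peptide binding to AP2; 0% = DMSO wells and 100% = excess unlabeled arrestin peptide control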); conditions: FITC arrestin peptide, at 10 µM, stronger effect = higher value, AP2 beta2 appendage fragment, R879A mutant
[16] = cytosolic pH regulators acting via V-ATPase – S. cerevisiae, pHLuorin, HTS validation (AID 504600; in the data active = response above about 15%;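 also: plate controls were DMSO for no effect and reference compound for full effect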); conditions: V-ATPase proton transport, at 10 µM, stronger effect = higher value
[17] = test system: anti-desmoglein-3 scFv antibody binding to human DSG3; assay: blockers of pathogenic pemphigus antibody–desmoglein-3 binding – biochemical, validation compound set, bead-based, flow cytometry, pilot screen (AID 588368;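 active = binding below the plate cutoff, the plate median minus 3 SD, with a reading above zero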;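 also: signal is the median channel fluorescence of bead-bound GFP antibody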); conditions: Protein G beads, DSG3-Fc, scFv-GFP binding, at 10 µM, stronger effect = lower value
[18] = Nile Red efflux blockade in pump-expressing yeast – validation compound set, multiplex, phenotypic, pilot screen (AID 588506;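 active = efflux inhibition above 0.42, the validation set average plus 4 SD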;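 also: Nile Red retained in cells so higher fluorescence means more efflux inhibition; 0 = negative control wells and 1 = enniatin B 25 µM full block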); conditions: S. cerevisiae pump-expressing triplex, Nile Red efflux flow cytometry; at 10 µM; stronger effect = higher value; the pumps come from Candida albicans
[19] = molecular target: ATP-binding cassette sub-family B member 6 (Homo sapiens) (UniProt Q9NP58); assay: blockers of ABCB6-driven porphyrin uptake – K562-ABCB6 cells, flow cytometry, validation set, pilot screen (AID 588550); conditions: K562-ABCB6 porphyrin accumulation, 1 h, at 10 µM, stronger effect = higher value;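 also: 0% = DMSO wells and 100% = benzethonium chloride 70 µM positive control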
[20] = AML differentiation inducers, ER-HoxA9 marrow cells – cell-based, GFP/MAC1 double positive, flow cytometry, validation set, primary screen (AID 588685;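 active = differentiation response of at least 50%, scaled between solvent and reference control, from cells with both markers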;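 also: compound exposure lasts four days before antibody staining and flow analysis; 0% = DMSO wells and 100% = 5 µM fulvestrant positive control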); conditions: stronger effect = higher value, normalized: vehicle 0, fulvestrant 100
[21] = measured here: daughter cell gate
[22] = measured here: mother cell gate
[23] = measured here: mother cell gate response
[24] = measured here: daughter cell gate response

Chain of Integrin beta-1 (Homo sapiens) + Integrin alpha-4 (Homo sapiens) (P05556 whole entry, looked up): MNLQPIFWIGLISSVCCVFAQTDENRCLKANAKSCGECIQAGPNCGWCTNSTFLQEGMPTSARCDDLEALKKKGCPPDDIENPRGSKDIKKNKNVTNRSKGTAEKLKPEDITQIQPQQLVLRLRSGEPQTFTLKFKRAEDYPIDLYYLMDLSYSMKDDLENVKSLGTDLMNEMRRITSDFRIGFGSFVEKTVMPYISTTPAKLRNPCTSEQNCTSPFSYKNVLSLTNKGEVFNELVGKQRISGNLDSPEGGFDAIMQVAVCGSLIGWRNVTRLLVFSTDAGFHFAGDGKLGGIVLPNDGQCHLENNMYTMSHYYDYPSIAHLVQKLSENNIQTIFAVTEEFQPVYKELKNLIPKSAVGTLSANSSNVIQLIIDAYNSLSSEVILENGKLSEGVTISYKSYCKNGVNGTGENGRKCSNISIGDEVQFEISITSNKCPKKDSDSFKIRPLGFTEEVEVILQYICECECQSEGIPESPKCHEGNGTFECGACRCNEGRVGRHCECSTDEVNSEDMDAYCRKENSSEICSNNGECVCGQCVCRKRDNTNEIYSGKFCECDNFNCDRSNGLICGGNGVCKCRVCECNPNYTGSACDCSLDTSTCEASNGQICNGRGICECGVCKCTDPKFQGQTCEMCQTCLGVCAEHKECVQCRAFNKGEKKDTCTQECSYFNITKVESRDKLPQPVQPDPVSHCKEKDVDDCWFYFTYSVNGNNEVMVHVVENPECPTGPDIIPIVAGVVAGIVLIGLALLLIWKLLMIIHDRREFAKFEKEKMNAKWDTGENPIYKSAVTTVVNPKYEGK
Chain of Integrin beta-1 (Homo sapiens) + Integrin alpha-4 (Homo sapiens) (P13612 whole entry, looked up): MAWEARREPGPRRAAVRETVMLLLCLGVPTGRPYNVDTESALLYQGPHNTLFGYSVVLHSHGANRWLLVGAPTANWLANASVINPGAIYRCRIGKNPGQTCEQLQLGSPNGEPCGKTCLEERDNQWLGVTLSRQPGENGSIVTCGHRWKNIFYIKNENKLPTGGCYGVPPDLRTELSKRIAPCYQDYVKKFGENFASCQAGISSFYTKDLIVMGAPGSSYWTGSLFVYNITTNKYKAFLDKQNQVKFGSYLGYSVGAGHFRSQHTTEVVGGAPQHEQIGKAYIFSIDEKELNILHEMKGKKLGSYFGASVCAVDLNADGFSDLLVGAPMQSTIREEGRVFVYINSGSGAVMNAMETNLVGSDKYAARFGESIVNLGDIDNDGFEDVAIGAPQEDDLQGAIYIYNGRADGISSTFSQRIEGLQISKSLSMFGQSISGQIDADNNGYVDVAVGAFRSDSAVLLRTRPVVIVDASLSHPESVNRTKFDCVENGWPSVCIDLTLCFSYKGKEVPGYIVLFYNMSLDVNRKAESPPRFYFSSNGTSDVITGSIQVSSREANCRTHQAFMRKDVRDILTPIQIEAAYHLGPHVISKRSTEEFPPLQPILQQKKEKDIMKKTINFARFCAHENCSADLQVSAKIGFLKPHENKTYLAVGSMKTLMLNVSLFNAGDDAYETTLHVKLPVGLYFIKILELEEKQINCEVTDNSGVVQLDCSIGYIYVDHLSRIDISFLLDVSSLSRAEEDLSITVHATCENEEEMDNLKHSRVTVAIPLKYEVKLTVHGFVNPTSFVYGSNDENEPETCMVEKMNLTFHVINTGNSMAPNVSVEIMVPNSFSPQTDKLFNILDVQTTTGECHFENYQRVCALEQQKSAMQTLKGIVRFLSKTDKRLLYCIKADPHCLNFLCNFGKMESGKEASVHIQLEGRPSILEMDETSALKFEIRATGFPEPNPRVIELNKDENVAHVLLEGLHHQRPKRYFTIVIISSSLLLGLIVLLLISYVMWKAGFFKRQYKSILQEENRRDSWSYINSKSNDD
Chain of Beta-2 adrenergic receptor (Homo sapiens) (P07550 whole entry, looked up): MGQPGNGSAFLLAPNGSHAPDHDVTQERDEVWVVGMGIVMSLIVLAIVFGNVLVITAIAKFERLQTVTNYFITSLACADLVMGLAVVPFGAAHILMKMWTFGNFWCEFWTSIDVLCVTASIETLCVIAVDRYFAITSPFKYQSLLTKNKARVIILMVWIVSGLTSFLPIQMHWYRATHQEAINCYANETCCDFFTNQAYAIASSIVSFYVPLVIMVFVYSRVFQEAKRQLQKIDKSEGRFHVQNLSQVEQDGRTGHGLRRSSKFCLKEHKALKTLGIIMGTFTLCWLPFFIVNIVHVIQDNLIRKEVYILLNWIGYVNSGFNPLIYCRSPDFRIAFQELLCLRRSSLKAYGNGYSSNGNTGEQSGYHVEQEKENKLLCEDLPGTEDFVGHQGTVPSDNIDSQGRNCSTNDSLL
Chain of Beta-adrenergic receptor kinase 1 (Homo sapiens) (P25098 whole entry, looked up): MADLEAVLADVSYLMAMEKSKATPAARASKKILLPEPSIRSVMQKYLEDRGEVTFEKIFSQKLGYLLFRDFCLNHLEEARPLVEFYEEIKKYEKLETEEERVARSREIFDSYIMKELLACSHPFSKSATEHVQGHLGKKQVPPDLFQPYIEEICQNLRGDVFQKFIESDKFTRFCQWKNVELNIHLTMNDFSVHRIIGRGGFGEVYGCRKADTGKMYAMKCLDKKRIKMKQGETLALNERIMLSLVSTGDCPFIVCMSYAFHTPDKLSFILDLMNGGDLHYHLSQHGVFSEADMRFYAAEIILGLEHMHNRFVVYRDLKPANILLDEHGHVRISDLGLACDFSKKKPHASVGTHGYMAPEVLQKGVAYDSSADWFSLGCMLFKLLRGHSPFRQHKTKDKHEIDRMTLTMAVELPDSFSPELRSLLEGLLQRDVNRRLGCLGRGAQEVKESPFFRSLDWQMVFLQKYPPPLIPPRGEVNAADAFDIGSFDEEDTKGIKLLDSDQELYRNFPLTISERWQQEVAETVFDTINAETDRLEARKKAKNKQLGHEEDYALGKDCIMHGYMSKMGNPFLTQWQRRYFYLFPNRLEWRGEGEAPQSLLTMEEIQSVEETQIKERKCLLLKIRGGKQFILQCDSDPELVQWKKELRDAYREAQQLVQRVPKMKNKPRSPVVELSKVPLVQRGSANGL
Chain of AP-2 complex subunit beta (Homo sapiens) (P63010 whole entry, looked up, the tested form may be a part, one chain of several): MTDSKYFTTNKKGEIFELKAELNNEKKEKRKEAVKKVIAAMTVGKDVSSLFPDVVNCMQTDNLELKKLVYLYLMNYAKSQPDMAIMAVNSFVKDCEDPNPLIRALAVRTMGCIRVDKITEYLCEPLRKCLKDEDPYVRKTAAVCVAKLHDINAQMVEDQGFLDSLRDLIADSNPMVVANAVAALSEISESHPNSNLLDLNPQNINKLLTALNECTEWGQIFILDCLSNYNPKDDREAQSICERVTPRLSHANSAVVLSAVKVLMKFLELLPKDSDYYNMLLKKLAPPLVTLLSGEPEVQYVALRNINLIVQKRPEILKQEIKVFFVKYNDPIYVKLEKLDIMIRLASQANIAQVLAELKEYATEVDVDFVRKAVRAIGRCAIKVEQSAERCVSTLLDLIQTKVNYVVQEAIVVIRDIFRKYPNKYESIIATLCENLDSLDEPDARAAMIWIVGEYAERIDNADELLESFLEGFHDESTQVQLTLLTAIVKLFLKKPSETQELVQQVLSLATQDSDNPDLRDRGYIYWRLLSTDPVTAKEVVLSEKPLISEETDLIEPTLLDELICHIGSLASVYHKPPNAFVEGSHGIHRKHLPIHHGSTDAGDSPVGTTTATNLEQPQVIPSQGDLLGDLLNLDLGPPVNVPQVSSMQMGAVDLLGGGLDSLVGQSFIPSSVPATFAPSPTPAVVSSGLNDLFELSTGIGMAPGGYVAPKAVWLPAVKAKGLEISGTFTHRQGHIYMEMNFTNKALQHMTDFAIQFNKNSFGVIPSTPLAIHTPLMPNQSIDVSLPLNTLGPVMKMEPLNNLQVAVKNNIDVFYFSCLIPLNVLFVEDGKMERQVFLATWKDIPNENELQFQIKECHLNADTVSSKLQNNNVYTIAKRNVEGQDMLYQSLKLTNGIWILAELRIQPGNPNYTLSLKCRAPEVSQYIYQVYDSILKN
Chain of ATP-binding cassette sub-family B member 6 (Homo sapiens) (Q9NP58 whole entry, looked up): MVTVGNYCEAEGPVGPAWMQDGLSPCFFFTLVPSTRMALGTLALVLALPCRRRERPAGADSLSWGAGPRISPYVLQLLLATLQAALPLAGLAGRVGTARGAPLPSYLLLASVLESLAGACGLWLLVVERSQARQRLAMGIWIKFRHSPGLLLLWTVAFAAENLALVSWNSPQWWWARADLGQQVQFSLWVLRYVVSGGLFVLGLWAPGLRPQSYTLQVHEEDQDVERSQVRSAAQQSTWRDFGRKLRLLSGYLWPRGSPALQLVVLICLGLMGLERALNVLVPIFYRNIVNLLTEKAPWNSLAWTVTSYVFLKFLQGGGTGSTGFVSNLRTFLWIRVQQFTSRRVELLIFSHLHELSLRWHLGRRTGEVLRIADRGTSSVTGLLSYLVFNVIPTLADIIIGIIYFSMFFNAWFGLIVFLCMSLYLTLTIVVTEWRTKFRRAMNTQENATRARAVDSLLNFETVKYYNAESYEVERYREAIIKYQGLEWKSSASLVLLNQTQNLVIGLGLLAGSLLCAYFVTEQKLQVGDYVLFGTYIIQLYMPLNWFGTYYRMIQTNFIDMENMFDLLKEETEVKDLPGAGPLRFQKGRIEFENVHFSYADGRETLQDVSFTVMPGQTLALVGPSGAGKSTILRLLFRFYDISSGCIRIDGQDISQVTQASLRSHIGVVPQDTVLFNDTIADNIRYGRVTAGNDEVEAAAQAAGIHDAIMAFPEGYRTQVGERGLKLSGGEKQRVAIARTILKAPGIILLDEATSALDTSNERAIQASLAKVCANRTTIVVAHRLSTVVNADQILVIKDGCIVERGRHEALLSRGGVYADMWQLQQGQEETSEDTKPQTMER

O=[N+]([O-])c1ccc(O)c2ncccc12
percent of DMSO control GFP [1]: 99.7% (inactive) | GFP response vs DMSO [2]: 122% (inactive) | percent response of DMSO control [3]: 81.5% (inactive) | GFP response vs DMSO [4]: 375% (active) | GFP response, % of DMSO [5]: 152% (active) | GFP response vs DMSO [6]: 104% (inactive) | GFP response vs DMSO [6, 21]: 99.8% | GFP response vs DMSO [6, 22]: 99.2% | GFP response relative to DMSO [7]: 274% (active) | GFP response relative to DMSO [7, 23]: 245% | GFP response vs DMSO [8]: 120% (inactive) | GFP response, % of DMSO [9]: 138% (inactive) | GFP response, % of DMSO [9, 21]: 121% | GFP response, % of DMSO [9, 22]: 126% | double positive events [10]: 59.9% | vesicle binding response [10]: 159% (inactive) | inhibition [11]: -1.12% (inactive) | superoxide response (% of plate) [12]: 56.6% (active) | aptamer binding inhibition [13]: 0% (inactive) | response [14]: -20% (inactive) | inhibition [15]: -6.92% (inactive) | response [16]: 65.3% (active) | binding (% of control) [17]: 83.2% (inactive) | efflux inhibition (fraction of control) [18]: -0.13 (inactive) | inhibition [19]: 1% (inactive) | differentiation response [20]: -3.02% (inactive)

C[C@H]1C[C@@H]2[C@H]([C@@H](O)C[C@@]3(C)[C@H]2CC[C@]3(O)C(=O)CO)[C@@]2(C)C=CC(=O)C=C12
percent of DMSO control GFP [1]: 85.8% (active) | GFP response vs DMSO [2]: 145% (active) | percent response of DMSO control [3]: 93.9% (inactive) | GFP response vs DMSO [4]: 80.3% (inactive) | GFP response, % of DMSO [5]: 83.6% (inactive) | GFP response vs DMSO [6]: 96.6% (inactive) | GFP response vs DMSO [6, 21]: 96.6% | GFP response vs DMSO [6, 22]: 96.6% | GFP response relative to DMSO [7]: 103% (inactive) | GFP response relative to DMSO [7, 24]: 102% | GFP response relative to DMSO [7, 23]: 99.3% | GFP response vs DMSO [8]: 105% (inactive) | GFP response, % of DMSO [9]: 99.7% (inactive) | GFP response, % of DMSO [9, 21]: 99.1% | GFP response, % of DMSO [9, 22]: 98.5% | double positive events [10]: 77.3% | vesicle binding response [10]: 227% (inactive) | inhibition [11]: 10.3% (inactive) | superoxide response (% of plate) [12]: 88.9% (inactive) | aptamer binding inhibition [13]: 7% (inactive) | response [14]: 1.51% (inactive) | inhibition [15]: 2.63% (inactive) | response [16]: 0.24% (inactive) | binding (% of control) [17]: 99.2% (inactive) | efflux inhibition (fraction of control) [18]: -0.38 (inactive) | inhibition [19]: 13% (inactive) | differentiation response [20]: 0% (inactive)

OC(CCN1CCCCC1)(c1ccccc1)c1ccccc1
percent of DMSO control GFP [1]: 92.8% (inactive) | GFP response vs DMSO [2]: 126% (inactive) | percent response of DMSO control [3]: 128% (active) | GFP response vs DMSO [4]: 86.9% (inactive) | GFP response, % of DMSO [5]: 91.9% (inactive) | GFP response vs DMSO [6]: 100% (inactive) | GFP response vs DMSO [6, 21]: 99% | GFP response vs DMSO [6, 22]: 102% | GFP response relative to DMSO [7]: 95% (inactive) | GFP response relative to DMSO [7, 24]: 97.2% | GFP response relative to DMSO [7, 23]: 95.2% | GFP response vs DMSO [8]: 100% (inactive) | GFP response, % of DMSO [9]: 96.5% (inactive) | GFP response, % of DMSO [9, 21]: 96.5% | GFP response, % of DMSO [9, 22]: 85.8% | double positive events [10]: 62.7% | vesicle binding response [10]: 152% (inactive) | inhibition [11]: 12.3% (inactive) | superoxide response (% of plate) [12]: 107% (inactive) | aptamer binding inhibition [13]: 2% (inactive) | response [14]: 1.89% (inactive) | inhibition [15]: 2.98% (inactive) | response [16]: 5.35% (inactive) | binding (% of control) [17]: 103% (inactive) | efflux inhibition (fraction of control) [18]: -0.24 (inactive) | inhibition [19]: 8% (inactive) | differentiation response [20]: -4.91% (inactive)

C[C@]12CCC(=O)C=C1[C@H](O)C[C@@H]1[C@@H]2[C@@H](O)C[C@@]2(C)[C@H]1CC[C@]2(O)C(=O)CO
percent of DMSO control GFP [1]: 106% (inactive) | GFP response vs DMSO [2]: 105% (inactive) | percent response of DMSO control [3]: 102% (inactive) | GFP response vs DMSO [4]: 102% (inactive) | GFP response, % of DMSO [5]: 107% (inactive) | GFP response vs DMSO [6]: 99.1% (inactive) | GFP response vs DMSO [6, 21]: 99.1% | GFP response vs DMSO [6, 22]: 99.2% | GFP response relative to DMSO [7]: 97.7% (inactive) | GFP response relative to DMSO [7, 24]: 97.9% | GFP response relative to DMSO [7, 23]: 95.6% | GFP response vs DMSO [8]: 99.5% (inactive) | GFP response, % of DMSO [9]: 102% (inactive) | GFP response, % of DMSO [9, 21]: 104% | GFP response, % of DMSO [9, 22]: 101% | double positive events [10]: 63.9% | vesicle binding response [10]: 182% (inactive) | inhibition [11]: -10.5% (inactive) | superoxide response (% of plate) [12]: 98.9% (inactive) | aptamer binding inhibition [13]: 2% (inactive) | response [14]: 6.38% (inactive) | inhibition [15]: -21.5% (inactive) | response [16]: 1.8% (inactive) | binding (% of control) [17]: 104% (inactive) | efflux inhibition (fraction of control) [18]: -0.05 (inactive) | inhibition [19]: 3% (inactive) | differentiation response [20]: 5.67% (inactive)
